Measurements published in PubChem BioAssay AID834 (PCMD, 2007).
Among all 85,000 compounds or so, about 120 (0.14%) were called active. The sample holds actives, similar compounds and a random draw of the others, so the mix is not that of the screen. Values without a mark were called inactive.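 The calls were made as follows: active = inhibition above 20%; inactive = inhibition below 20%.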

Test: clotrimazole potentiators killing Candida biofilms, primary screen, with clotrimazole, Alamar Blue (AID 834);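 also: preformed 24 hr biofilms exposed to compound for 48 hr; 0% = biofilm without compound and 100% = blank killed by clotrimazole plus chlorhexidine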
Details: C. albicans biofilm + clotrimazole, at 6 µM, hits give high values
`CCc1cccc(C)c1N(C(=O)Cn1c(CO)nc2ccccc21)C(C)COC` (stereo not given) showed an inhibition of 2.34%.
`CC(=O)C1=C(C)NC(C)=C(C(C)=O)C1c1cn(-c2ccccc2)nc1-c1cccs1` gave an inhibition of 4.22%.
With `CC(C)(C)n1nnnc1C(c1ccc(Cl)cc1)N1CCSCC1` (stereo not given) the inhibition was 6.98%.
Work on `O=C(NCC1CCCO1)c1ccc2ccccc2n1` (stereo not given) yielded an inhibition of 2.84%.
With `C=CCn1c(-c2ccc3[nH]c(C)c(C)c3c2)n[nH]c1=S` the inhibition was 0.31%.
Compound `COCCNC(=O)COc1ccccc1C` has an inhibition of 4.87%.
For `Cc1ccc(NC(=O)N2CCC(c3nc4c(nnn4Cc4c(F)cccc4Cl)c(=O)[nH]3)CC2)cc1`, the inhibition was 5.75%.
Work on `CCC(C)NC(=O)CCCc1ccccc1` (stereo not given) yielded an inhibition of 5.94%.
For `CCOC(=O)c1sc(NC(=O)CSc2nc(C)cc(C(F)(F)F)n2)c(C#N)c1C`, the inhibition was 4.2%.
`CCCc1nc(NCc2ccc3c(c2)OCO3)c2nnn(Cc3ccccc3Cl)c2n1` showed an inhibition of 7.6%.
With `c1ccc(-n2nc3ccccc3n2)cc1` the inhibition was 9.8%.
Work on `CC(=O)NC1=NN(C(C)=O)C(C)(c2ccc(Cl)s2)S1` (stereo not given) yielded an inhibition of 6.61%.
Compound `CCCCNC(=O)C1CCCNC1=O` (stereo not given) has an inhibition of 1.47%.
Compound `NC1=NC(=O)C2(COC(c3ccccc3Cl)OC2)S1` (stereo not given) has an inhibition of 14.2%.
For `COC(=O)[C@@H](NC(=O)Nc1cc(Cl)ccc1C)C(C)C`, the inhibition was 10.7%.
In the case of `Cc1cc(C)c(OCC(=O)N/N=C/c2ccco2)c(C)c1`, the inhibition is reported as -5.16%.
In the case of `CCN(CC)C(=O)CSc1nnc(C2CCCCC2)o1`, the inhibition is reported as 2.47%.
Compound `CC(C)(C)c1ccc(OC2=CS(=O)(=O)c3ccccc32)cc1` has an inhibition of 1.17%.
With `CCN(CC)C(=O)CN(c1cccc(OC)c1)S(=O)(=O)c1ccc(C)cc1` the inhibition was 3.27%.
Compound `CC(C)Nc1ncnc2c1nnn2Cc1ccccc1` has an inhibition of -1.71%.
With `CCOc1c(Br)cc(/C=C2\C(=O)N(CCC#N)N=C2C)cc1OC` the inhibition was -1.46%.
In the case of `CCC(=O)Nc1ccc(S(=O)(=O)NCC2CCCO2)cc1` (stereo not given), the inhibition is reported as 5.21%.
In the case of `O=C(NCCCn1ccnc1)Nc1ccc(Cl)cc1Cl`, the inhibition is reported as 8.78%.
For `Cc1cc(SCC(=O)c2ccccc2)nc(SCC(=O)c2ccccc2)n1`, the inhibition was 9.02%.
`CCOc1ccc(S(=O)(=O)NCCSc2ccccc2)cc1` showed an inhibition of -7.35%.
With `CCOC(=O)c1c(NC(=O)CSc2nnc(CNc3ccc(C)cc3C)o2)sc(C)c1C` the inhibition was 0.89%.
In the case of `CCCCNS(=O)(=O)c1ccc(S(=O)(=O)n2cnc3ccccc32)cc1`, the inhibition is reported as 0.82%.
`CCn1c(SCC(=O)Nc2ccc(OC)c(OC)c2)nnc1-c1c[nH]c2ccccc12` gave an inhibition of 2.3%.
With `Cc1ccc(-c2noc(CSc3nnc(-c4ccncc4)n3-c3ccc(F)cc3)n2)cc1` the inhibition was 5.84%.
For `CCOc1ccc2c(c1)C(c1ccc(C)cc1)=NNC(c1ccc(C)cc1)=N2`, the inhibition was -0.27%.
`O=C(NCc1ccccc1)[C@@H]1CSC2c3ccccc3C(=O)N21` (stereo not given in full) gave an inhibition of -0.55%.
`CCOc1cc(NC(=O)c2cnccn2)c(OCC)cc1NC(=O)c1ccc(C)cc1` gave an inhibition of 10.1%.
Compound `O=C(c1ccc(CN2CCOCC2)cc1)N1CCN(c2ccccc2F)CC1` has an inhibition of 3.38%.
With `O=C(NCc1ccccn1)c1cc(-c2ccccc2Cl)on1` the inhibition was -4.95%.
In the case of `Cc1ccc(C(c2nnnn2CS(=O)(=O)c2ccc(C)cc2)N2CCC(C(N)=O)CC2)cc1` (stereo not given), the inhibition is reported as -1.5%.
For `COc1ccc(CN2CCCCC2C)cc1OC` (stereo not given), the inhibition was 0.38%.
Compound `O=C(CCCn1c(SCC(=O)c2ccccc2)nc2ccccc2c1=O)NCC1CCCO1` (stereo not given) has an inhibition of 0.02%.
For `Cc1ccc(S(=O)(=O)N(c2cccc(C)c2)C2CCS(=O)(=O)C2)cc1` (stereo not given), the inhibition was 11.2%.
With `COc1ccc(NC(=O)C2C3C=CC(C3)C2C(=O)NCc2ccccn2)c(OC)c1` (stereo not given) the inhibition was 3.96%.
`Cc1ccccc1-c1nnc(SCC(=O)NCc2ccc3c(c2)OCO3)n1C` showed an inhibition of 4.85%.
For `CC(C)Oc1ccc(C(=O)NC(C)(C)CO)cc1`, the inhibition was 0.21%.
In the case of `Cc1cccc(CCNS(=O)(=O)c2ccc(S(=O)(=O)NC3CCCC3)cc2)c1`, the inhibition is reported as -0.29%.
Work on `CCOC(=O)c1ccc2c(c1)nc(SCC(=O)NC(C)C)n2CC` yielded an inhibition of -0.28%.
With `O=C1Nc2cc(Cl)c(Cl)cc2N(O)N1c1cc(Cl)cc(Cl)c1` the inhibition was -1.77%.
For `Cc1ccc(C(=O)N/N=C/c2sc(=O)n(Cc3cccc(C(=O)O)c3)c2Cl)cc1`, the inhibition was 8.24%.
`Cc1ccccc1-n1c(C)cc(/C=C2\NC(=O)NC2=O)c1C` showed an inhibition of 2.93%.
Compound `CC(c1ccco1)N(C(=O)COc1ccccc1[N+](=O)[O-])c1ccccn1` (stereo not given) has an inhibition of 7.57%.
Work on `Cc1cccc(N2CCN(C(c3ccc(N(C)C)cc3)c3nnnn3C(C)(C)C)CC2)c1C` (stereo not given) yielded an inhibition of 4.97%.
`COc1ccc(CCN2C(=O)C3CC=C(C)CC3C2=O)cc1OC` (stereo not given) gave an inhibition of 1.85%.
Compound `CCCc1nc2sc3c(c2c(=O)n1NC(=O)CCCl)CCCC3` has an inhibition of -7.02%.
Work on `COc1ccc(CNCCCO)cc1OC` yielded an inhibition of 5.75%.
For `COc1ccc(S(=O)(=O)Nc2ccc3oc(C)c(C(C)=O)c3c2)cc1`, the inhibition was -2.16%.
`CC(=O)N(C)c1ccc(NC(=O)C(F)(F)F)cc1` showed an inhibition of 0.77%.
For `CCS(=O)(=O)NCCc1ccc(OC)c(OC)c1`, the inhibition was -1.71%.
`CN1C(=O)C(CC(N)=O)N(NC(=O)c2ccc(Cl)cc2)C1=S` (stereo not given) showed an inhibition of 7.03%.
